Consider 16 molecules from PubChem BioAssay (NCATS).

Assay [1] can be described thus: qHTS assay for small molecule disruptors of the mitochondrial membrane potential - 5 hr assay (AID 651755; calls by dose curve; also: % is scaled to controls: 0 for no effect and ±100 for the full control effect; nearly all actives have a fitted effect of over 40% in size). The method in brief:
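Read-out: ratiometric Mito-MPS fluorescence, green monomer (ex 490/em 535) vs red mitochondrial aggregate (ex 540/em 590). HepG2 cells treated 5 hr at 37C before 30 min dye loading.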
In general terms: qHTS replaces the single test concentration by a dilution series.

Assay [2] addresses Tumor necrosis factor (Homo sapiens) (UniProt P01375). The assay is described as follows: qHTS assay to identify small molecules that stimulate Tumor Necrosis Factor-alpha (TNF-alpha) secretion (AID 651757; active = well fitted curve in the direction sought with a large enough effect in the signal ratio; the % refers to the signal ratio; also: 0% is about no effect). The method in brief: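 Secreted TNF-alpha quantified by TR-FRET sandwich of two labeled anti-TNF-alpha antibodies, incubated 3 hr at room temperature. Preceded by 17 hr, 37 C compound treatment of THP-1 cells at 3000 cells/well.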

The nature of assay [3]: qHTS assay to identify small molecules that stimulate interleukin-8 (IL-8) secretion (AID 651758; active = well fitted activation curve with a large enough effect in the signal ratio; the % refers to the signal ratio; also: 0% is about no effect). In outline: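 Compounds are added to THP-1 cells (2000 per well) and left 16 hrs at 37 C. A labeled anti-IL-8 antibody pair is then added, and IL-8 secretion is measured by time-resolved FRET after 1-3 hrs at room temperature.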
The nature of assay [4]: qHTS assay for environmental chemicals that activate the Aryl hydrocarbon Receptor (AhR) signaling pathway (AID 651777). Also: % of control where 0% means no effect; nearly all actives have a fitted effect of over 15% in size. Particulars: 1A2-DRE human hepatoma cells, luciferase, 24 h; activation: hits give high values. The method in brief:
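Reporter gene assay: hepatoma cells with DRE/CYP1A2-luciferase, 24 hr compound incubation at 37 C, 5% CO2, luminescence after One-Glo (30 min, RT).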

The target of assay [5] is Peroxisome proliferator-activated receptor alpha (Homo sapiens) (UniProt Q07869). The assay is described as follows: qHTS assay for small molecule agonists of the peroxisome proliferator-activated receptor alpha (PPARalpha) signaling pathway (AID 651778). Also: % of control where 0% means no effect. Particulars: PathHunter PPARalpha complementation, chemiluminescence, 6 h; hits give high values. In outline:
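Enzyme-fragment complementation assay in which ligand-bound PPARalpha translocates and forms an active enzyme that generates chemiluminescence. Cells were plated overnight, exposed to compound for 6 hr at 37 C, and then given detection reagent for 60 min at room temperature.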

Assay [6] concerns the target Nuclear receptor ROR-gamma (Homo sapiens) (UniProt P51449). The assay is described as follows: qHTS assay for small molecule antagonists of the retinoid-related orphan receptor gamma (ROR-gamma) signaling pathway (AID 651802). Also: nearly all actives have a fitted effect of over 60% in size. Also: potency is read from the fitted curve at half-maximal effect. The method in brief: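 Luminescence (One-Glo, 30 min RT) measured 16 h after compound addition and doxycycline induction at 37C. Reporter: RORE-luciferase under TET-inducible ROR-gamma in CHO cells.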

A short description of assay [7]: qHTS assay for small molecule agonists of the antioxidant response element (ARE) signaling pathway measured by Nrf2-dependant transcriptional activity (AID 720636; active = well fitted curve in the direction sought with a large enough effect in the repeat runs; an effect the other way counts as inactive or inconclusive;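 also: HepG2 cells with an ARE-driven luciferase reporter; % of control where 0% means no effect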). In outline: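 Nrf2-dependent transcription is measured in ARE-luc HepG2 cells: compound is applied for 16 hr at 37 C after a 6 hr attachment period, and luciferase activity is quantified by luminescence using ONE-Glo.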

Assay [8] is described as follows: qHTS assay for small molecule antagonists of the retinoid-related orphan receptor gamma (ROR-gamma) signaling pathway - cell viability counter screen (AID 720652; active = well fitted curve in the direction sought with a large enough effect in the repeat runs; an effect the other way counts as inactive or inconclusive;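 also: compound exposure lasted 16 hr before ATP read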; also: potency is read from the fitted curve at half-maximal effect). In outline:
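Cytotoxicity counter screen: intracellular ATP (CellTiter-Glo luminescence) measured in the doxycycline-induced CHO RORE-luciferase reporter line after 16 hr compound exposure at 37 C, 5% CO2.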

Assay [9] in a line: qHTS assay for small molecule agonists of the antioxidant response element (ARE) signaling pathway measured by Nrf2-dependant transcriptional activity - cell viability counter screen (AID 720653; active = well fitted curve in the direction sought with a large enough effect in the repeat runs; an effect the other way counts as inactive or inconclusive; also: % is scaled to controls: 0 for no effect and ±100 for the full control effect). The conditions noted are these: ARE-bla HepG2 viability, CellTiter-Glo ATP luminescence, 16 h; hits give low values. The method in brief:
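ARE-bla HepG2 cells treated with compounds for 16 h at 37C; this counter screen measures viability as intracellular ATP by CellTiter-Glo luminescence after 30 min at room temperature.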

Assay [10] can be described thus: qHTS assay for cell viability of HEK293 cells (AID 743288). Also: % is scaled to controls: 0 for no effect and ±100 for the full control effect; nearly all actives have a fitted effect of over 50% in size. The conditions noted are these: ATP luminescence (CellTiter-Glo), 18 h, hits give low values. In outline: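 Viable-cell counts were inferred from luciferase-based ATP content in HEK293 cells seeded at 2,000/well, pre-incubated ≥5 h, then dosed with DMSO-solubilised compounds for 18 h at 37 C.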
Assay [11] is described as follows: qHTS assay for cell viability of the p53RE-bla HCT-116 cell line (AID 743292). Also: % is scaled to controls: 0 for no effect and ±100 for the full control effect; nearly all actives have a fitted effect of over 55% in size. The method in brief:
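ATP-based luminescence, 16 h compound exposure at 37 C, p53RE-bla HCT-116 cells at 4,000/well.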

Assay [12] deals with Nuclear receptor subfamily 1 group I member 2 (Rattus norvegicus) (UniProt Q9R1A7). The assay is described as follows: qHTS assay for small molecule activators of the rat pregnane X receptor (rPXR) signaling pathway (AID 651751; call rule not given here; also: 0% is about no effect). The conditions noted are these: rPXR reporter cells, luciferase (One-Glo), 24 h.
Chain of Nuclear receptor subfamily 1 group I member 2 (Rattus norvegicus) (Q9R1A7 whole entry, looked up): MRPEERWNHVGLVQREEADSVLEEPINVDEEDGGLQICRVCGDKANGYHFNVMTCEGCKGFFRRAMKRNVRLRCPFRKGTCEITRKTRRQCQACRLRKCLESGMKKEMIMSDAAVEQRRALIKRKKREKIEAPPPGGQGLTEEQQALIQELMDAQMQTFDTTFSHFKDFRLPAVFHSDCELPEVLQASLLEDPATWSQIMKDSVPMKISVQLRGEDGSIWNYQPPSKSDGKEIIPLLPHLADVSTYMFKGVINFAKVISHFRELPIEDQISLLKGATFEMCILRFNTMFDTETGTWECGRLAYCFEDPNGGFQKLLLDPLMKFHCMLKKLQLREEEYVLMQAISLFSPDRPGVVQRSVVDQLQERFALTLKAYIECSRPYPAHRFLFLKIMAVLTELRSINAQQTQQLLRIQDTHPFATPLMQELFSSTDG
Assay [13] can be described thus: qHTS assay for small molecule activators of the human pregnane X receptor (PXR) signaling pathway (AID 720659; call rule not given here; also: 0% is about no effect).
Assay [14] is described as follows: qHTS assay for small molecule disruptors of the mitochondrial membrane potential - 1 hr assay (AID 651754; calls by dose curve; also: % is scaled to controls: 0 for no effect and ±100 for the full control effect; nearly all actives have a fitted effect of over 35% in size). In outline:
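Mitochondrial potential in living HepG2 cells after 1 hr compound treatment at 37C was read with Mito-MPS dye added for a further 30 min. Red aggregate and green monomer fluorescence were measured; loss of potential leaves dye as cytoplasmic monomers.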

SMILES strings stand for the structures. Several values for one entry are separate records, joined by “and”; a condition that tells them apart may be missing. Equal entries are not always repeated. A number with no mark means an inactive call. Records with an inconclusive call do not appear. Activity calls are given as the source filed them. Unless noted, calls follow the shape of the dose curve; as a rule, active = well fitted curve in the direction sought with a large enough effect; inconclusive = small, poorly fitted or top-dose-only effect, or another doubt; inactive = no such curve, though single readings can be large; an effect the other way counts as inactive or inconclusive.

Chain of Tumor necrosis factor (Homo sapiens) (P01375 whole entry, looked up): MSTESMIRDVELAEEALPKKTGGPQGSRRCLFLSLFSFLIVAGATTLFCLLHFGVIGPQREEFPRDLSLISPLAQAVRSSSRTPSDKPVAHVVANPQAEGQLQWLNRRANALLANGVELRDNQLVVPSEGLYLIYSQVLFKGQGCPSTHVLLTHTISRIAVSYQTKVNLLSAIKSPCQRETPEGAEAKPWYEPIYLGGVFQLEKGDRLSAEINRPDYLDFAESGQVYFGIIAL
Chain of Peroxisome proliferator-activated receptor alpha (Homo sapiens) (Q07869 whole entry, looked up, the tested form may be a part): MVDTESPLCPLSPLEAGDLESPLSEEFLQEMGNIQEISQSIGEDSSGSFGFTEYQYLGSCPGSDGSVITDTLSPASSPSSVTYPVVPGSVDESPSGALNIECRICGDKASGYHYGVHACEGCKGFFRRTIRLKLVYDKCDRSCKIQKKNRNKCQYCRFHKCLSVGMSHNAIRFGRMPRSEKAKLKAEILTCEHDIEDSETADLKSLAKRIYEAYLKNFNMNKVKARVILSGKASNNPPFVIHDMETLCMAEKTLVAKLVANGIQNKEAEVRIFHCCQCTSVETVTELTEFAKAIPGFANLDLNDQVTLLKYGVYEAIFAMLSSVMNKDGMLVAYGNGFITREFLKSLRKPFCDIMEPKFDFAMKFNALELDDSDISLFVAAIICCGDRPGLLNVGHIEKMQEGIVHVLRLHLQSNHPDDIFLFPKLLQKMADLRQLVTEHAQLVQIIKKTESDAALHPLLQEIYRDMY
Chain of Nuclear receptor ROR-gamma (Homo sapiens) (P51449 whole entry, looked up): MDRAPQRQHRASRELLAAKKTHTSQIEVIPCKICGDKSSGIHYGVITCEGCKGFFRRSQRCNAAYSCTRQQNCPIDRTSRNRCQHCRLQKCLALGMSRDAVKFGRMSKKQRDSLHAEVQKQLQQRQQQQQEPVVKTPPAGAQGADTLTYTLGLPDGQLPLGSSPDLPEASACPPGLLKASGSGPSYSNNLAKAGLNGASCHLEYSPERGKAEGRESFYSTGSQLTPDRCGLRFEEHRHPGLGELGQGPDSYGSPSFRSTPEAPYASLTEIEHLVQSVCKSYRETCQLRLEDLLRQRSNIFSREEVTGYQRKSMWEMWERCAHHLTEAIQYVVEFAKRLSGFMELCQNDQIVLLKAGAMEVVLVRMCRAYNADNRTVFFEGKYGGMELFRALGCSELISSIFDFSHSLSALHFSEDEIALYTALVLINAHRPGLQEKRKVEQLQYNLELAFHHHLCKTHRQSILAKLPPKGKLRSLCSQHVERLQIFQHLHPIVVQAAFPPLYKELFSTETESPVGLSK

As for `CCCCCCO`, the Potency entry in assay [1], in assay [2], in assay [3], in [6], in assay [8] and in assay [11] was “inactive” each time. Moreover, the activation in [4] was -0.44%. Moreover, the max response in assay [5] is 6.04%; in [9], 4.6%; in [10], 3.47%; in assay [12], 2.06%. In addition, the molecule was classed as inactive in [7] and in [13].

For `CNc1ccc([N+](=O)[O-])cc1`, the Potency result in [1], in assay [2], in [6] and in assay [11] was “inactive” in each case. Further, in assay [4], the activation was 1.91%. Further, the max response is -2.03% in [5], 5.65% in assay [9], 0.311% in assay [10] and 8.26% in [12]. Further, the call in assay [7] and in [13] was inactive.

Regarding `O=C(O)CNC(=O)c1ccc([N+](=O)[O-])cc1`, the Potency entry in assay [14], in assay [1], in [8] and in assay [11] was “inactive” each time. Further, in assay [4], the activation was 0.908%. Besides, the max response in assay [5] was -1.61%; in assay [9], 1.63%; in [10], -4.53%; in assay [12], 1.39%. Also, the molecule was called inactive in assay [7] and in [13].

Consider `C=Cc1ccccc1C=C`, for which the Potency entry in [1], in assay [2], in [3], in [6] and in [8] was “inactive” each time. Besides, in [4], the activation was -0.496%. The max response in assay [5] is -1.6%; in [9] it was 4.89%; in [10] it was 3.31%; in [12], 5.55%. Moreover, the molecule was called inactive in [7] and in assay [13].

For `NC(=O)c1cccc([N+](=O)[O-])c1`, the Potency entry in assay [14], in assay [1], in assay [6], in assay [8] and in [11] was “inactive” each time. In assay [4], the activation is 0.373%. Further, the max response was 2.42% in assay [5], -9.57% in assay [9], -1.82% in assay [10] and 6.83% in assay [12]. For the same molecule, the outcome in assay [7] and in assay [13] was inactive.

`Nc1cccc(C(F)(F)F)c1`: the Potency result in [1], in assay [2], in [3], in assay [6] and in [11] was “inactive” throughout. In assay [4], the activation was 0.706% and 0.403%. The max response in [5] is -0.773% and -2.14%; in assay [9], 1.34% and -3.53%; in assay [10], -2.53% and -9.98%; in assay [12], -1.26% and 1.53%. In assay [7], the molecule was classed as inactive.

For `CCCCC/C=C/C=C/C=O`, the Potency entry in [1], in assay [2] and in assay [11] was “inactive” in each case. Besides, the activation in assay [4] was 0.997% and -0.836%. The max response was -2.99% and -1.24% in assay [5]; -0.854% and -5.85% in assay [9]; -1.02% in assay [10]; 5.82% and -4.16% in [12]. The Potency is 33.5 µM (active) in [6] and 23.7 µM (active) in [8]. Moreover, the molecule was called inactive in [7] and in assay [13].

Turning to `Cc1ccc(C)c(O)c1`, the Potency entry in assay [1], in [3], in [6], in [8] and in assay [11] was “inactive” in each case. In addition, the activation in assay [4] was 0.145%. Besides, the max response in [5] was -1.27%; in assay [9], 0.808%; in assay [10], 5.19%; in assay [12] it was 4.49%. Also, the call in assay [7] and in assay [13] was inactive.

Consider `[O-]/[N+](=N\O)c1ccccc1`, for which the Potency entry in [1], in [6], in assay [8] and in assay [11] was “inactive” throughout. Further, in [4], the activation was 5.58%. The max response in assay [5] is -0.0477%; in assay [9], -5.46%; in [10], -16.3%; in assay [12] it was -1.54%. In assay [13], the outcome was inactive.

On to `Nc1cc(Cl)c(N)c(Cl)c1`, for which the Potency result in assay [14], in [1], in [6], in assay [8] and in assay [11] was “inactive” throughout. Besides, the max response in assay [5] was 1.23% and -1.85%; in [9], -6.05% and -8.26%; in [10], 3.57% and -5.3%; in assay [12] it was -6.29% and -6.62%. Further, the result in assay [7] and in [13] was inactive.

Consider `CCNc1cc(O)ccc1C`, for which the Potency result in assay [14], in assay [1], in assay [6] and in assay [8] was “inactive” in each case. The activation in [4] was 6.45%. Also, the max response in assay [5] is -6.44%; in assay [9] it was 9.97%; in [10] it was 2.21%; in assay [12], -2.12%. Also, the result in assay [7] was inactive.

`CC(=O)Nc1cccc(N)c1`: the Potency entry in assay [14], in [1], in assay [6], in assay [8] and in assay [11] was “inactive” in each case. The activation in assay [4] is -0.0665%. Also, the max response in assay [5] was -7.63%; in assay [9] it was 1.46%; in assay [12], -0.641%. Also, the call in [7] and in [13] was inactive.

Turning to `Cc1ccc(Br)cc1`, the Potency entry in [14], in assay [1], in assay [6], in assay [8] and in assay [11] was “inactive” throughout. The activation in [4] was 0.745%. In addition, the max response in [5] is -0.752%; in assay [9], -9.09%; in assay [10], -7.93%; in [12] it was 10.2%. Also, the molecule was called inactive in assay [7] and in [13].

For the molecule `CCCCCCC=O`, the Potency result in assay [14], in assay [1], in assay [6], in [8] and in assay [11] was “inactive” in each case. Also, the activation in assay [4] is -0.184%. The max response in assay [5] is -2.2%; in [9], 14.6%; in [12] it was -7.57%. Moreover, the call in assay [7] and in [13] was inactive.

Regarding `CC(=O)OCc1ccco1`, the Potency entry in assay [14], in assay [1], in assay [6], in [8] and in [11] was “inactive” throughout. Further, the activation in [4] was 1.48%. The max response in assay [5] is -0.503%; in assay [9], -8.3%; in [12], -1.61%. Besides, the result in [7] and in assay [13] was inactive.

For `FB(F)F`, the Potency entry in assay [14], in assay [1] and in assay [8] was “inactive” each time. Further, the activation in [4] was -0.371%. Besides, the max response was -1.82% in [5], 3.97% in assay [9], -1.64% in assay [10] and -0.777% in assay [12]. Moreover, the molecule was called inactive in assay [7] and in assay [13].
